Compound activity: PubChem BioAssay, National Center for Advancing Translational Sciences (NCATS)
uPA generation: cell surface uPA generation inhibition | cell surface uPA generation assay, qHTS | Potency, µM (titrated, usually from 38.3 µM), for inactives: at the top dose activity change, negative = inhibition, hits mostly inhibitors | 330,000 tested, 0.31% active; active = well fitted inhibition curve with a large enough effect; inconclusive = small, poorly fitted or top-dose-only effect; inactive = no such curve, though single readings can be large or run the other way; tested in mouse RAW 264.7 cells; also: potency is read from the fitted curve at half-maximal effect; nearly all actives have a fitted effect of over 55% in size
DT40 TDP1 CPT: growth inhibition of DT40 Tdp1-/-;hTDP1 cells with camptothecin (screen for TDP1 inhibitors); Potency, µM (highest dose often 46.2 µM), without a hit: top-dose activity change, negative = growth inhibition, actives largely listed as inhibitors; AID 686979; 420,000 tested, 12% active; chicken DT40 Tdp1-/-;hTDP1 cells + 20 nM CPT, ATP luminescence, 48 h; also: potency is read from the fitted curve at half-maximal effect; nearly all actives have a fitted effect of over 55% in size
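Cell growth measured by CellTiter-Glo luminescence after a minimum 48 h, 37 C compound exposure with 20 nM CPT in Tdp1-knockout DT40 cells stably expressing hTDP1, seeded 400/well; qHTS titration format.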
IL-1B inflam inh: inhibitors of inflammasome signaling (IL-1 beta secretion). THP-1 LPS/ATP IL-1B secretion, AlphaLISA, 16 h; active compounds read low. activity change, % at 57.5 µM. 360,000 tested, 4.7% active. AID 743279; in the data active = activity change below about -50%; inconclusive = mostly about -30% to -49%
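Secreted IL-1B measured by AlphaLISA bead assay after 16 h compound exposure of THP-1 cells; compounds (final up to 57.5 uM) added 1 h before LPS (250 ng/mL) and ATP (1.25 mM) stimulation; lower signal means less secretion.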
HT1080 IDH1KD tx: kills HT-1080 cells with IDH1 knockdown. HT-1080 IDH1 knockdown viability, ATP luminescence, 48 h. Potency, µM (doses to about 46.1 µM), without a hit: top-dose activity, negative = toxicity, actives largely listed as cytotoxic. 360,000 tested, 2% active. AID 686971;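 also: potency is read from the fitted curve at half-maximal effect; 0% = DMSO wells and -100% = cell-free medium wells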
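Assay cells: HT-1080 with IDH1 knockdown, 750 per well, RPMI/5% FBS. Exposure: 48 h at 37 °C following 2 h pre-incubation. Read: CellTiter-Glo luminescence; fitted concentration-response, curve class assigned.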
HT1080NT lethal: kills 2HG-producing HT-1080-NT fibrosarcoma cells; HT-1080-NT fibrosarcoma viability, CellTiter-Glo ATP luminescence, 48 h; 360,000 tested, 1.6% active; Potency, µM (highest dose often 46.1 µM), for the others: at the top dose activity, negative = less viability, most hits filed as cytotoxic; AID 686970;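 also: NT is the 2HG producing partner of a matched IDH1 knockdown line; potency is read from the fitted curve at half-maximal effect; 0% = DMSO-treated cells and -100% = media-only wells without cells; nearly all actives have a fitted effect of over 55% in size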
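Viability of the 2HG-overproducing fibrosarcoma line after 48 hours of compound exposure at 37 degrees C was determined by luminescence with CellTiter-Glo, and concentration-effect curves were then fitted and categorized.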
TDP1 cell noCPT: qHTS for Inhibitors of human tyrosyl-DNA phosphodiesterase 1 (TDP1): qHTS in cells in absence of CPT. DT40 Tdp1-/- hTDP1 cells, no CPT, ATP luminescence, 48 h. AID 686978, 2013. 420,000 tested, 15% active. Potency, µM (top dose mostly 46.2 µM), without a hit: top-dose activity change, negative = growth inhibition, usual class: inhibitors; also: potency is read from the fitted curve at half-maximal effect; nearly all actives have a fitted effect of over 55% in size
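Compound effects on proliferation are scored in DT40 Tdp1-/-;hTDP1 cells in the absence of CPT. ATP levels (CellTiter-Glo luminescence) are recorded after a ≥48 hr, 37 °C incubation.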
The depositor's hits bear a star. An excerpt weighted towards active compounds, which were near 19% of everything screened. Unless noted, calls follow the shape of the dose curve; as a rule, active = well fitted curve in the direction sought with a large enough effect; inconclusive = small, poorly fitted or top-dose-only effect, or another doubt; inactive = no such curve, though single readings can be large; an effect the other way counts as inactive or inconclusive. Unless noted, % is scaled to controls: 0 for no effect and ±100 for the full control effect.

Screening CCC(C)NC(=O)Cn1c(=O)n(-c2ccc(OC)c(OC)c2)c(=O)c2ccccc21 (centres undefined) returned DT40 TDP1 CPT 3% and TDP1 cell noCPT 17%.
Screening COc1ccccc1N1CCN(CCCCNC(=O)c2ccc3ccccc3c2)CC1 returned uPA generation 22%, DT40 TDP1 CPT inconclusive, IL-1B inflam inh 0, HT1080 IDH1KD tx inconclusive, HT1080NT lethal inconclusive and TDP1 cell noCPT 21µM*.
CN(C(=O)COC(=O)/C=C/c1ccc(F)cc1)c1c(N)n(Cc2ccccc2)c(=O)[nH]c1=O was read as uPA generation 6%, DT40 TDP1 CPT inconclusive, IL-1B inflam inh 2, HT1080 IDH1KD tx -1%, HT1080NT lethal -7% and TDP1 cell noCPT inconclusive.
For CC(C)CN1CCC2(CC1)CCN(S(=O)(=O)c1ccccc1)CC2 the results were DT40 TDP1 CPT inconclusive and TDP1 cell noCPT 23µM*.
`COc1ccc(C)cc1Nc1c2c(nc3ccccc13)CCC2` gave uPA generation -17%, DT40 TDP1 CPT 3.3µM*, IL-1B inflam inh -82*, HT1080 IDH1KD tx 1.2µM*, HT1080NT lethal inconclusive and TDP1 cell noCPT 2.6µM*.
`COc1ccc(Cl)cc1C(=O)NCCS(=O)(=O)N1CCN(c2ccccc2OC)CC1` gave DT40 TDP1 CPT inconclusive and TDP1 cell noCPT 18µM*.
Screening O=C(OCc1ccccc1)N1C=CC2CC1c1c(Cl)cccc12 (centres undefined) returned uPA generation inconclusive, DT40 TDP1 CPT inconclusive, IL-1B inflam inh -8, HT1080 IDH1KD tx -29%, HT1080NT lethal -6% and TDP1 cell noCPT inconclusive.
For Cc1ccc(C(=O)OCCc2sc[n+](Cc3ccccc3)c2C)cc1 the results were uPA generation -5%, DT40 TDP1 CPT -3%, IL-1B inflam inh 17, HT1080 IDH1KD tx 16%, HT1080NT lethal 13% and TDP1 cell noCPT -3%.
For COC(=O)c1ccc(CSc2nc3ccccc3c(=O)n2-c2ccc(OC)c(OC)c2)o1 the results were uPA generation 9%, DT40 TDP1 CPT 16µM*, IL-1B inflam inh inconclusive, HT1080 IDH1KD tx -20%, HT1080NT lethal 6% and TDP1 cell noCPT inconclusive.
`CCC1CN(C(=O)Nc2ccc(C(=O)O)cc2)c2cc(Cl)ccc2O1` (centres undefined) gave DT40 TDP1 CPT -27% and TDP1 cell noCPT -29%.
CCn1c(=O)c2cc(C(=O)NCCCOC)sc2c2ccccc21 was read as uPA generation 5.6µM*, DT40 TDP1 CPT 18µM*, IL-1B inflam inh -50*, HT1080 IDH1KD tx inconclusive, HT1080NT lethal inconclusive and TDP1 cell noCPT 10µM*.
For Cc1ccc(C(=O)NC(C)c2ccc(F)cc2)cc1 (centres undefined) the results were uPA generation -8%, DT40 TDP1 CPT -1%, IL-1B inflam inh 12, HT1080 IDH1KD tx 11%, HT1080NT lethal 9% and TDP1 cell noCPT -15%.
Screening Cn1cnnc1SC1c2cccc3cccc(c23)C1NS(=O)(=O)c1ccccc1 (centres undefined) returned uPA generation 0%, DT40 TDP1 CPT 5%, IL-1B inflam inh -13, HT1080 IDH1KD tx -2%, HT1080NT lethal -5% and TDP1 cell noCPT -4%.
`COc1ccc(-c2nc(Cn3c(SCc4cccc(Cl)c4)nc4ccncc43)c(C)o2)cc1` gave DT40 TDP1 CPT 23µM* and TDP1 cell noCPT inconclusive.
Screening COc1ccc(-c2nc3ccc(Cl)cn3c2CC(C)(C)C)cc1OC returned DT40 TDP1 CPT inconclusive, IL-1B inflam inh 0, HT1080 IDH1KD tx -2%, HT1080NT lethal 0% and TDP1 cell noCPT -55%.
Screening CCC(C)NC(=O)c1ccc2nc(-c3ccc(OC)c(OC)c3)c(-c3ccc(OC)c(OC)c3)nc2c1 (centres undefined) returned uPA generation -3%, DT40 TDP1 CPT 15µM*, IL-1B inflam inh -26, HT1080 IDH1KD tx -1%, HT1080NT lethal -9% and TDP1 cell noCPT inconclusive.
